This passage reports growth results from PubChem BioAssay (NCI).

Compounds without any hit were thinned out: in the full panel of roughly 83,000, 20% have a hit.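 Testing used 96-well plates and a 48-hour single-concentration exposure. Example: -40 means 40% of the starting cells died.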 Active and inactive are the calls of the source. How the source made its calls: active means growth percent below 10; inactive means the rest.

The subject of this assay is HL-60(TB) leukemia. Nature of the assay: NCI-60 one-dose screen, 48 h (100 = growth as untreated, 0 = no growth, -100 = all killed). As to conditions: 10 µM unless noted.
`CCOC(=O)C1=CCC(n2cc(C)c(=O)[nH]c2=O)O1` (centres undefined): the growth was 89.8% (inactive).

As to `c1ccc2cc(Cn3c[n+](Cc4ccc5ccccc5c4)c4ccccc43)ccc2c1`, the growth is -66.3% (active).

In the case of `CC(=O)O[C@H]1[C@@H]2OC(=O)C(CSc3ccccc3)[C@@H]2C[C@H]2O[C@]2(C)CC/C=C(\C)CCC[C@@H]1C` (some centres undefined), the growth was 25.8% (inactive).

For `O=C1/C(=C/c2ccc(Cl)cc2)CN(Cc2cn(CCCNc3ccnc4cc(Cl)ccc34)nn2)C/C1=C\c1ccc(Cl)cc1`, the growth was -46.7% (active).

Consider `COc1ccc(C(=O)C(CN(C)C)c2ccc(OC)cc2)cc1` (centres undefined), for which the growth is 36% (inactive).

Turning to `CC(C)(C)OC(=O)N1CCc2c(sc3ncnc(N/N=C/c4ccccc4Br)c23)C1`, the growth was 94.8% (inactive).

Turning to `CCOc1ccc(NC(=O)c2ccoc2COc2ccccc2)cc1`, the growth is 100% (inactive).

With `CC/C=C\C/C=C\C[C@H]1C/C=C2/C(=O)C=C[C@@H]2C/C=C\CCC(=O)O1`, the growth was 1.1% (active).

For `CN1Cc2c(cc(CN3CCCCC3)n2C)C(c2ccc(Br)cc2)C1` (centres undefined), the growth was 83.8% (inactive).

On to `O=S(=O)(Nc1ccc(I)cc1F)c1ccc(-c2cnc(C3CC3)o2)cc1`, for which the growth is 17.1% (inactive).

As to `COc1cc2c(cc1OC)-c1ccc3cc4c(cc3c1N(CCN1CCCC1)C2)OCO4`, the growth is -39.7% (active).

For `CCCS(=O)(=O)Nc1ccc(F)c(C(=O)c2c[nH]c3ncc(-c4ccc(Cl)cc4)cc23)c1F`, the growth was 30.7% (inactive).

For `O=C(O)c1ccc(NC(=O)c2ccc(Nc3ccnc(C(F)(F)F)c3)cc2)cc1`, the growth was 97.4% (inactive).

For `COc1ccc(Nc2nc(N)nc3c2CCc2occc2-3)cc1`, the growth was 88.8% (inactive).

For the compound `COC(=O)[C@]1(C)CCC[C@]2(C)c3ccc(C(C)C)cc3C(=O)[C@@H](Br)[C@@H]12`, the growth was 68.1% (inactive).

For `CNC(=O)c1cc(Oc2ccc3nc(NC(=O)Nc4ccc(Cl)c(C(F)(F)F)c4)sc3c2)ccn1`, the growth is 97.2% (inactive).

On to `COc1cc2oc(-c3cccc(C(=O)Nc4ccccc4)c3)cc(=O)c2c(O)c1OC`, for which the growth was 92.7% (inactive).

In the case of `Cn1ccc(=O)c(C(=O)Nc2nsc3ccc([N+](=O)[O-])cc23)c1`, the growth was 54.9% (inactive).

Regarding `COc1cc(N=Nc2ccc(N)cc2)c(OC)cc1N=Nc1ccccc1.[Cl][Zn][Cl]`, the growth was 73.5% (inactive).

For the compound `Cc1cc(NC(=O)c2cccc(C(F)(F)F)c2)ccc1-n1ccc2c(NC(=O)c3ccccc3)nccc21`, the growth is 106% (inactive).

For `CCOC(=O)C1=C(C)N=C2Sc3cccc(OC)c3N2[C@H]1c1ccccn1`, the growth was 105% (inactive).

Regarding `Cn1ccc(Nc2nccc(Oc3ccc(C(=O)Nc4cccc(F)c4)c(Cl)c3)n2)c1`, the growth is 95.4% (inactive).

Take `COc1ccccc1S(=O)(=O)Nc1ccc2c3c(cc(-c4cnn(C)c4)nc13)C(=O)N2C`: the growth is -30.1% (active).

Turning to `CN=C(N)N/N=C(\C)c1ccc2c(c1)Cc1ccccc1-2`, the growth was -50.3% (active).
